PubChem BioAssay (NCI)
About 83,000 compounds went through this panel and 20% of them were active in at least one assay; those are over-represented in the sample as a whole.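 Activity criterion: percent growth below 10, measured after cells in 96-well plates were exposed to a single compound concentration for 48 hours.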 Activity calls are given as the source filed them.

What was measured:
Experiment in all cases: NCI-60 one-dose screen, 48 h (100 = growth as untreated, 0 = no growth, -100 = all killed)
Conditions in all cases: 10 µM unless noted
T-47D breast = system: T-47D breast
BT-549 breast = system: BT-549 breast
MDA-MB-435 melanoma = system: MDA-MB-435 melanoma
SW-620 colon = system: SW-620 colon
MCF7 breast = system: MCF7 breast
HCT-116 colon = system: HCT-116 colon
HCC-2998 colon = system: HCC-2998 colon
KM12 colon = system: KM12 colon

Measured: growth

O=C1N(Cc2ccccc2Cl)c2ccccc2C12NN=C(c1ccccc1)S2 (stereo unspecified)
inactive: T-47D breast 72.3% | BT-549 breast 70% | MDA-MB-435 melanoma 68.5% | SW-620 colon 47.6% | MCF7 breast 53.5% | HCT-116 colon 43% | HCC-2998 colon 73.7% | KM12 colon 50.8%

CN(C)N1C(=O)c2c(Cl)c(Cl)c(Cl)c(Cl)c2C1=O
inactive: T-47D breast 93% | BT-549 breast 129% | MDA-MB-435 melanoma 114% | SW-620 colon 108% | MCF7 breast 95.7% | HCT-116 colon 101% | HCC-2998 colon 102% | KM12 colon 113%

CC[C@H](C)[C@H](N)C(=O)O
inactive: T-47D breast 104% | BT-549 breast 108% | MDA-MB-435 melanoma 98.8% | SW-620 colon 103% | MCF7 breast 103% | HCT-116 colon 115% | HCC-2998 colon 106% | KM12 colon 99.5%

CC1=CCC2C1CC=C(C)C(CC[C@H]1[C@@](C)(O)CCC3OC(C)(C)[C@H](OC(=O)c4ccccc4)CC[C@@]31C)C2(C)C (stereo partly specified)
inactive: T-47D breast 74.4% | BT-549 breast 106% | MDA-MB-435 melanoma 86.8% | SW-620 colon 80% | MCF7 breast 74.9% | HCT-116 colon 51.5% | HCC-2998 colon 97.9% | KM12 colon 98.9%

CC(=O)c1ccc(Br)c([N+](=O)[O-])c1
inactive: T-47D breast 104% | BT-549 breast 99.7% | MDA-MB-435 melanoma 101% | SW-620 colon 120% | MCF7 breast 94.1% | HCT-116 colon 96.9% | HCC-2998 colon 109% | KM12 colon 107%

O=C(c1ccccc1)C1OC1C(=O)c1ccccc1 (stereo unspecified)
active: T-47D breast -7.04% | MDA-MB-435 melanoma 1.06% | HCT-116 colon -5.13%
inactive: BT-549 breast 92.1% | SW-620 colon 27.7% | MCF7 breast 16.8% | HCC-2998 colon 69.8% | KM12 colon 55.5%

COc1ccc(-c2cc(C(=O)Nc3ccc(Br)cc3)nc3[nH]c(=O)sc23)cc1
inactive: BT-549 breast 47% | MDA-MB-435 melanoma 39.6% | SW-620 colon 57.1% | MCF7 breast 24.3% | HCT-116 colon 32.1% | HCC-2998 colon 36.1% | KM12 colon 34.7%
active: T-47D breast -0.894%

COc1ccc(/C=N/NC(N)=S)c(OC)n1
inactive: T-47D breast 80% | BT-549 breast 102% | MDA-MB-435 melanoma 101% | SW-620 colon 108% | MCF7 breast 93.6% | HCT-116 colon 99.2% | HCC-2998 colon 115% | KM12 colon 102%

Cn1cnc([N+](=O)[O-])c1S(=O)(=O)Oc1ccccc1
active: T-47D breast 5.06%
inactive: BT-549 breast 100% | MDA-MB-435 melanoma 101% | SW-620 colon 56% | MCF7 breast 84.3% | HCT-116 colon 68.4% | HCC-2998 colon 101% | KM12 colon 100%

CS(=O)(=O)c1ccc(C(=O)N/N=C/c2ccc3c(c2)OCO3)cc1
inactive: T-47D breast 97.3% | BT-549 breast 109% | MDA-MB-435 melanoma 102% | SW-620 colon 105% | MCF7 breast 95% | HCT-116 colon 98.1% | HCC-2998 colon 93% | KM12 colon 95.9%

COc1ccc(-c2cc(-c3cc4ccccc4oc3=O)n(-c3ccccc3)n2)cc1
inactive: T-47D breast 73.1% | BT-549 breast 75.1% | MDA-MB-435 melanoma 100% | SW-620 colon 66.6% | MCF7 breast 76% | HCC-2998 colon 103% | KM12 colon 69.3%
active: HCT-116 colon 2.14%

COc1ccc(C2c3cccn3-c3ccccc3N2C(C)=O)cc1 (stereo unspecified)
inactive: T-47D breast 103% | BT-549 breast 95.4% | MDA-MB-435 melanoma 57% | SW-620 colon 85.5% | MCF7 breast 116% | HCT-116 colon 97.8% | HCC-2998 colon 90.4% | KM12 colon 80.2%

OC(COCc1ccccc1)COCc1ccccc1
inactive: T-47D breast 101% | BT-549 breast 98.6% | MDA-MB-435 melanoma 112% | SW-620 colon 110% | MCF7 breast 92.6% | HCT-116 colon 99% | HCC-2998 colon 97.9% | KM12 colon 105%

CCN(CC)c1ccc(/C=N/N=C(N)N)cc1
active: MDA-MB-435 melanoma -23%
inactive: T-47D breast 63.4% | BT-549 breast 51.5% | SW-620 colon 19.3% | MCF7 breast 15.4% | HCT-116 colon 32.5% | HCC-2998 colon 85.5% | KM12 colon 25.2%

CN(C)c1ccc(/C=C\c2cccc[n+]2C)cc1
active: KM12 colon 6.97%
inactive: T-47D breast 14.6% | BT-549 breast 20.1% | MDA-MB-435 melanoma 33.6% | SW-620 colon 22.4% | MCF7 breast 39.3% | HCT-116 colon 19.3% | HCC-2998 colon 35.7%

O=C(CCl)N1c2ccccc2Oc2ccc3ccccc3c21
inactive: MCF7 breast 10.4% | HCC-2998 colon 103% | KM12 colon 17.3%
active: T-47D breast -62.5% | BT-549 breast -67.3% | MDA-MB-435 melanoma -22.4% | SW-620 colon -81.2% | HCT-116 colon -98.8%

CCCCc1nc(Cl)c(C2CC(c3ccc(S(N)(=O)=O)cc3)=NN2c2cc(Cl)cc(Cl)c2)[nH]1 (stereo unspecified)
inactive: T-47D breast 42.5% | BT-549 breast 60.3% | MDA-MB-435 melanoma 35.7% | SW-620 colon 58% | HCT-116 colon 14.7% | HCC-2998 colon 29.4% | KM12 colon 32.1%
active: MCF7 breast 6.51%
